Assay outcomes: PubChem BioAssay, several laboratories
HSV replic up = increases HSV replication in cells; HSV replication augmentation in cells, fold increase; maximum fold increase; actives 0.005% (n = 220,000); in the data active = maximum fold increase above about 1.5; inconclusive = no clear call, values can overlap the other calls; tested in PC3 cells
Wee1 stabilizer = blocks degradation of human Wee1 kinase; HeLa Luc-Wee1K328M stability, luciferase luminescence; 100% = proteasome inhibitor MG132 effect; reporter increase, % at 5 µM; actives 1.2% (n = 220,000); AID 1321;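 active = activation above the mean of all tested compounds plus 3 SD, set per screening run, cut at about 8.8% in these data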;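 note: cells exposed to compound for 20 h before luminescence read; 0% = DMSO alone and 100% = MG132 at 30 µM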
NCF1 inh = p47phox (human) inhibition; p47phox/p22phox peptide binding, fluorescence polarization, 2 h; inhibition, % at 24.7 µM; actives 0.53% (n = 220,000);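 active = inhibition above about 30%, limit read from the data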;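 note: 0% = p47phox with labelled peptide and 100% = labelled peptide alone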
Furin inhibitor = human furin inhibition. P09958. purified furin, fluorogenic substrate cleavage. inhibition, % at 20 µM or 30 µM. actives 0.061% (n = 220,000); in the data active = inhibition above about 25%
EP2 antag = inhibitors of human EP2 prostaglandin E2 receptor | P43116 | inhibition, % at 25 µM | actives 0.52% (n = 260,000) | C6 glioma cells expressing human EP2, cAMP TR-FRET; cells stimulated with saturating PGE2 | AID 1422;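 active = percent inhibition above 40 after rounding to a whole number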;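 note: rat C6 glioma host cells with rolipram phosphodiesterase inhibitor present; the protocol text gives 20 µM as final concentration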
Target sequence (P43116 whole entry, looked up): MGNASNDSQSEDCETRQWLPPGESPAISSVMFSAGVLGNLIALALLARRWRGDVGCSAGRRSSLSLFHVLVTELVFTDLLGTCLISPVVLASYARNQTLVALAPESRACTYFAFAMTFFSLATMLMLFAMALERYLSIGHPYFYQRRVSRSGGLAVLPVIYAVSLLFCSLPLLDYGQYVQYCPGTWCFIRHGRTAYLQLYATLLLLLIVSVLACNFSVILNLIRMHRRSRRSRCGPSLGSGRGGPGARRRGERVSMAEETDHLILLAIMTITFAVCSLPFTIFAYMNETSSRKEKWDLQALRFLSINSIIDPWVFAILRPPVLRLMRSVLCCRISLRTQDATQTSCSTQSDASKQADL
EP2 mod = EP2 receptor (human) modulation; AID 940; induction, % at 25 µM; actives 0.83% (n = 260,000); EP2-expressing cells, cAMP HTRF FRET, PGE2 co-stimulation; P43116;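 active = compounds whose cAMP rise, as percent of the full-agonist control response, exceeds 60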;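 note: rat C6 glioma line stably carrying human EP2 under a CMV promoter; the protocol text gives 20 µM as final concentration; 100% = response of wells given 1 µM PGE2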
An asterisk follows results filed as active; i = inactive; ? = inconclusive; . = no result shown; ! = not confirmed by another sample. Sampled rows, rich in hits. Any-hit rate of the full collection: about 2.8%.

SMILES	HSV replic up	Wee1 stabilizer	NCF1 inh	Furin inhibitor	EP2 antag	EP2 mod
O=C(Cn1c(NCCCl)nc2ccccc21)c1ccc(Cl)cc1	.	.	.	.	14.8	16.4
COc1ccc(OCC(=O)N2CCN(Cc3ccc(OC)c(OC)c3)CC2)cc1	.	.	.	.	7.5	12.6
Cc1ccc(C2=CCN(CC(=O)Nc3nc4ccccc4s3)CC2)o1	.	.	.	.	17.9	-76.5
Cc1nc(-c2ccccc2)c(CC(=O)N2CCCCC2CN2CCCC2)s1 (stereo not drawn)	.	.	.	.	4.6	-33.0
O=c1oc2ccccc2c(O)c1C(c1ccc([N+](=O)[O-])cc1)c1c(O)c2ccccc2oc1=O	i	-2.0	-54.5	-4.4	8.6	8.9
CCCCn1c(=O)c(C(=O)NCc2ccncc2)c(O)c2ccccc21	i	-2.8	-13.3	-17.6	17.2	62.5*
O=C(O)C[C@@H]1OCC=C2CN3CC[C@]45c6ccccc6N[C@H]4[C@H]1[C@H]2C[C@H]35	.	.	.	.	50.9*	0.6
Cc1nnc(SCc2nc3ccccc3c(=O)n2-c2ccccc2Cl)n1N	i	1.2	1.4	26.4*	12.6	0.9
Clc1ccccc1CNC1CN2CCC1CC2 (stereo not drawn)	i	11.3*	-45.3	7.5	5.7	-1.4
O=C1NC(=O)C(=Cc2ccc(Br)s2)C(=O)N1	.	.	.	.	115.2*	-91.8
N=C(N)SCc1ccc(Cl)c2ccccc12 (tested in a mixture with another compound)	.	.	.	.	61.2*	-54.5
COC(=O)[C@@H]1c2cc3c(c(O)c2[C@@H](O)C[C@]1(C)O)C(=O)c1c(O)cc2c(c1C3=O)O[C@H]1O[C@]2(C)[C@@H](O)[C@H](N(C)C)[C@H]1O	.	.	.	.	48.7*	19.0
CN(C)CCN(C(=O)Cc1nn(C)c(=O)c2ccccc12)C1CCCCC1	.	.	.	.	6.3	-11.1
CO[C@@H]([CH2][Hg][n]1cnc2c1c(=O)n(C)c(=O)n2C)CN1C(=O)c2ccccc2S1(=O)=O	.	.	.	.	49.0*	29.9
CC(=O)c1c(C)n(CC2CCCO2)c2ccc(O)cc12 (stereo not drawn)	i	6.5	-4.9	-18.5	14.7	-6.9
O=C(C1CC(=O)N(C2CCCCCCC2)C1)N1CCC2(CC1)OCCO2 (stereo not drawn)	i	-0.8	34.5*	-6.8	8.6	12.6
C[C@]12CC[C@@H]3c4ccc(O)c(O)c4CC[C@H]3[C@@H]1CC[C@@H]2O	i	1.9	6.0	.	89.0*	-23.7
CN1/C(=C\C=Nc2ccccc2)C(C)(C)c2ccccc21	i	1.6	-144.9	-7.1	21.5	6.2
Cc1ccc(N2C(=O)NC(=O)/C(=C\C=C\c3ccco3)C2=O)cc1C	i	-2.4	-18.0	15.6	87.9*	-94.8
COC1C(O)C(O[C@H]2CC[C@]3(C=O)C4C(CC[C@]3(O)C2)[C@@]2(O)CC[C@H](C3=CC(=O)OC3)[C@@]2(C)C[C@H]4OC(C)=O)OC(C)C1OC(C)=O (stereo partly drawn)	.	.	.	.	12.1	16.5
CN(C)CCN(C(=O)Cc1ccc2c(c1)OCCO2)C1CCN(C)CC1	.	.	.	.	1.4	-53.0
C=Cn1cc(CN2C3CCC2CC(O)(c2ccc(F)cc2)C3)c(C)n1 (stereo not drawn)	.	.	.	.	7.8	-12.1
CC12CCC3C(CC=C4CC(O)CCC43C)C1C/C(=C\N1CCCC1)C2=O (stereo not drawn)	i	0.2	-28.0	-27.0	5.6	-4.6
CN(C)c1ccc(/C=C/C=C2/C(=O)NC(=O)N(c3ccccc3)C2=O)cc1	.	-1.6	-67.7	-25.5	22.4	-116.1
CCCc1ncc(CN2C3CCC2CC(O)(c2nccn2C)C3)cn1 (stereo not drawn)	.	.	.	.	3.9	9.2
SMILES	HSV replic up	Wee1 stabilizer	NCF1 inh	Furin inhibitor	EP2 antag	EP2 mod
CCCC/C(C)=C/[C@@H](NP(=O)(c1ccccc1)c1ccccc1)c1ccccc1	i	-1.7	1.4	1.8	7.7	63.7*
COc1ccccc1CN(CCN(C)C)C(=O)Cc1c(C)[nH]c2ccc(F)cc12	.	.	.	.	4.7	-61.9
COC1CC(O[C@H]2CC[C@]3(C=O)C4CC[C@]5(C)C(C6=CC(=O)OC6)CC[C@]5(O)C4CC[C@]3(O)C2)OC(C)C1O (stereo partly drawn)	.	.	.	.	11.9	5.7
C[C@H]1CC[C@]2(NC1)O[C@H]1C[C@H]3[C@H]4CC=C5C[C@@H](O)CC[C@]5(C)[C@@H]4CC[C@]3(C)[C@H]1[C@@H]2C	.	.	.	.	57.7*	7.4
CC(C)[C@H]1CN(Cc2ccccc2F)CCN1C(=O)Cc1ccc(S(C)(=O)=O)cc1	.	.	.	.	.	8.5
COc1cccc(CN2CCN(C(=O)COc3ccc(C)cc3)CC2)c1OC	.	.	.	.	6.2	-21.3
O=C1NC(=O)N(Cc2ccccc2)C(=O)/C1=C\C=C\c1ccco1	?	5.0	-217.6	-7.2	63.1*	-64.9
CCOC(=O)C1=C(N)Oc2c(c(=O)oc3ccccc23)C1c1ccc(F)c(F)c1 (stereo not drawn)	.	.	.	.	9.8	20.8
O=c1c2ccccc2[se]n1-c1ccccc1	i	-1.1	84.9*	-12.9	47.2*!	-1.6
COC(=O)c1c(C)ccc2c(O)c3c(cc12)C(=O)c1c2c(cc(O)c1C3=O)[C@@]1(C)O[C@@](C)(O2)[C@@H](O)[C@H](N(C)C)[C@H]1O	.	.	.	.	42.4*	12.2
C[C@]12CC[C@@H]3[C@H](CCC4=CC(=O)CC[C@]43C)[C@]1(O)CC[C@@]2(O)C(=O)CO	.	.	.	.	55.3*	-3.3
O=C(N/N=C/c1c(O)n(Cc2ccccc2)c(=O)[nH]c1=O)c1ccncc1	i	-1.4	-10.2	2.6	3.8	16.2
CCOC(=O)c1c(C)n(CCOC)c2ccc(O)cc12	i	9.0*	-1.9	-8.6	5.5	5.5
Cc1nnnn1-c1ccc(CC(=O)N2CCN(Cc3ccco3)C[C@@H]2C(C)C)cc1	.	.	.	.	.	-47.2
C=C(C)c1ccccc1 (tested in a mixture with another compound)	.	.	.	.	55.3*	9.7
COCCc1ncc(CN2C3CCC2CC(O)(c2ccccc2OC)C3)cn1 (stereo not drawn)	.	.	.	.	7.4	-20.2
C=CCN1C(=O)NC(=O)/C(=C/C=C/c2ccccc2)C1=O	i	3.0	29.9	-15.2	128.7*	-67.0
CN=C(SCc1ccccc1)c1c(O)n(C)c(=O)n(C)c1=O	i	9.3*	.	-33.3	2.7	.
CC(C)c1ccc(C(c2c(O)c3ccccc3oc2=O)c2c(O)c3ccccc3oc2=O)cc1	.	.	.	.	69.7*	-11.1
C=CCN1C(=O)CN=C(c2ccc(F)cc2)c2c1sc1c2CCCC1	.	.	.	.	3.3	65.0*
Nc1nc2c(c(=S)[nH]1)[n]([Hg][c]1cc([N+](=O)[O-])ccc1O)c[n+]2[C@H]1O[C@H](CO)[C@@H](O)[C@@H]1O	.	.	.	.	60.0*	12.5
CN(C)CCN(Cc1ccc(F)cc1)C(=O)Cc1csc(-c2cccnc2)n1	.	.	.	.	9.9	-48.7
CN(C)C(=O)Oc1ccc(Cl)c2ccccc12	i	-2.1	-5.6	-15.0	6.2	19.1
C=C(c1ccccc1)P(=O)(O)O	i	2.5	-0.8	-5.1	8.3	12.1
Cc1nc(-c2ccccc2)c(CC(=O)N(CCN(C)C)Cc2ccc(F)cc2)s1	.	.	.	.	8.1	-27.5
CC/C(CC(c1ccccc1)c1c(O)c2ccccc2oc1=O)=N\NC(N)=S (stereo not drawn)	i	3.4	-12.1	-31.1	3.7	40.5
COC(=O)c1c(C)n(Cc2ccco2)c2ccc(O)cc12	i	3.5	0.1	-8.0	5.6	3.6
